Drawing on PubChem BioAssay (NCATS), this text covers Potency for 40 compounds.

Each structure is given as a SMILES string. Results filed as inconclusive are left out. Entries that show only a call come without a potency. Calls of active or inactive are those of the source. Calls come from the whole dose curve; as a rule, active = well fitted cell-killing curve with a large enough effect; inconclusive = small, poorly fitted or top-dose-only effect; inactive = no such curve, though single readings can be large or run the other way.
Potency is the fitted concentration of half-maximal effect.

The nature of this assay: qHTS of pediatric cancer cell lines to identify multiple opportunities for drug repurposing: Primary screen for SJ-GBM2 cells (AID 1347091). The settings on record: SJ-GBM2 viability, CellTiter-Glo luminescence, 48 h; series mostly up to 46 µM. From the text: Drug repurposing or repositioning has been offered as a strategy for drug development in oncology programs. This approach has special potential for childhood cancers and other rare or orphan diseases, where the expected return on new drug development has been a disincentive to pharmaceuticals.
In this project we exploit the poly-pharmacology of drugs to discover new indications via phenotypic screening of a panel of 19 well-characterized cell lines derived from solid tumors seen in children and adolescents. The goal is to identify approved drugs with previously unrecognized anticancer properties that has the potential to reveal new mechanisms and biological processes involved in carcinogenesis or drug resistance. We employed a titration-based paradigm (quantitative high-throughput screening or qHTS), where all compounds were tested at multiple concentrations for their effect on cell viability. Concentration-response curves (CRCs) were derived directly from the primary screen, and both potency and efficacy values were used to identify compounds with robust bioactivity profiles. We screened the NIH Chemical Genomics Center (NCGC) Pharmaceutical Collection (NPC) and Mechanism Interrogation Plate (MIPE) small molecule collections of approved and investigational compounds against these cell lines; and measured metabolically active cells after 48 hours of compound treatment as a proxy for cell viability.
Assay Submitter: Nathalia J. Martinez, National Center for Advancing Translational Sciences, National Institutes of Health, Rockville, MD, USA; email: natalia.martinez@nih.gov
[1] Shen, M et al. Quantitative high-throughput phenotypic screening of pediatric cancer cell lines identifies multiple opportunities for drug repurposing. Oncotarget 2017 Dec 19;9(4):4758-4772. PMID 29435139.
The cells were obtained from University of North Carolina (UNC), Pediatric Preclinical Testing Program (PPT), and Coriell Institute (CI).
qHTS cell viability assay:
Cells were assayed in growth media at a density of 500-1,000 cells/well. Five microliters of cells were dispensed into 1,536-well, white, solid-bottom, TC-treated plates (Greiner Bio One) using a multidrop dispenser and incubated at 37 degrees C, 5% CO2, under a humidified atmosphere for 5 hours. Twenty-three nanoliters of compounds and controls (neutral control DMSO or positive control bortezomib at final concentration of 2.3 µM) were subsequently transferred by Kalypsys pintool. For primary screens, the MIPE collection was tested at 11-point dilutions (final concentrations range from 0.78 nM to 46 µM) and the NPC collection at 8-point dilutions (final concentrations range from 0.59 nM to 46 µM). Compounds tested in follow-up screens were assayed at 11-point dilutions. Cells were incubated for 48 hours, followed by addition of 3 uL of CellTiter-Glo (Promega). After a 15 min incubation at room temperature, samples were analyzed for luminescence intensity using a ViewLux High-throughput CCD imager equipped with clear filters.
Turning to `CC[C@H](C)n1cc(C)c2c(C(=O)NCc3c(C)cc(C)[nH]c3=O)cc(-c3ccc(N4CCNCC4)nc3)cc21`, the Potency result was “inactive”.

As for `CN(C)CCCNC(=O)c1ccc(-c2cc(O)c3ncccc3c2)cc1`, the Potency entry is “inactive”.

`NC(=O)c1nnn(Cc2cc(Cl)c(C(=O)c3ccc(Cl)cc3)c(Cl)c2)c1N`: the Potency is 18.7 µM (active).

As to `CN1C(=O)C(Cc2c[nH]c3ccccc23)NC1=S` (stereo not given), the Potency entry was “inactive”.

Turning to `C[C@@H](N)c1ccc(C(=O)Nc2ccnc3[nH]ccc23)cc1`, the Potency was 11.8 µM (active).

In the case of `CC1C(=O)OC2C(O)C34C5CC(C(C)(C)C)C36C(OC(=O)C6O)OC4(C(=O)O5)C12O` (stereo not given), the Potency result is “inactive”.

For `Cc1cnc(Nc2cccc(CN3CCOCC3)c2)nc1Nc1cccc(S(=O)(=O)NC(C)(C)C)c1`, the Potency was 4.18 µM (active).

On to `O=C(c1ccc(C=Cc2n[nH]c3ccccc23)cc1)N1CCNCC1`, for which the Potency is 4.18 µM (active).

As for `NC(N)=Nc1nc(CSCCC(N)=NS(N)(=O)=O)cs1`, the Potency entry is “inactive”.

For `CCCCC[C@H](O)C=C[C@H]1[C@H](O)CC(=O)[C@H]1CCCCCCC(=O)O`, the Potency entry is “inactive”.

Take `CN1C(=O)C[C@H](C(=O)N[C@@H](Cc2cnc[nH]2)C(=O)N2CCC[C@@H]2C(N)=O)NC1=O`: the Potency result was “inactive”.

For `Cc1nn(Cc2ccccc2Cl)c(C)c1CN(C)CC(O)COc1ccc(Cl)cc1` (stereo not given), the Potency is 20.9 µM (active).

Turning to `Cn1c(=O)c(-c2c(Cl)cccc2Cl)cc2cnc(Nc3cccc(C(=O)O)c3)nc21`, the Potency is 0.526 µM (active).

Regarding `CN[C@@H]1CN(c2ccc3c(=O)c(C(=O)O)cn(-c4nccs4)c3n2)C[C@@H]1OC`, the Potency was 1.15 µM (active).

On to `NCc1c[nH]c(=S)n1[C@H]1CCc2c(F)cc(F)cc2C1`, for which the Potency was 26.4 µM (active).

On to `COc1ccc(-c2cc3nccn3c(Nc3ncccc3C(N)=O)n2)cc1OC`, for which the Potency is 1.18 µM (active).

With `O=C(Nc1ncc(SCCN2CCCC2)s1)[C@]1(c2ccc(S(=O)(=O)C3CC3)cc2)C[C@@H]1C1CCCCC1`, the Potency was 23.5 µM (active).

Turning to `O=S(=O)(O)c1ccc2cc(N=Nc3cc(S(=O)(=O)O)c4cccnc4c3O)ccc2c1`, the Potency result is “inactive”.

For `Nc1nc(Cl)nc2c1ncn2[C@@H]1O[C@H](CO)[C@@H](O)[C@H]1F`, the Potency was 0.001 µM (active).

For the compound `O=C(c1ccc(C(=O)N2CCC(N3CCCC3)CC2)c(Nc2ccccc2)c1)N1CCC(N2CCCC2)CC1`, the Potency result is “inactive”.

`CC(C)CN(C[C@H](O)[C@H](Cc1ccccc1)NC(=O)O[C@H]1CCOC1)S(=O)(=O)c1ccc(N)cc1`: the Potency entry is “inactive”.

On to `CN(C)CCN(C)C(=O)c1ccc(NC(=O)Nc2ccc(-c3nc(N4CCOCC4)c4ccn(CC(F)(F)F)c4n3)cc2)cc1`, for which the Potency was 0.105 µM (active).

Consider `CN[C@@H]1[C@@H](O)[C@@H](O[C@@H]2[C@@H](O)[C@H](O[C@H]3O[C@H](CN)[C@@H](O)[C@H](O)[C@@H]3O)[C@@H](N)C[C@@H]2NC(=O)[C@@H](O)CN)OC[C@]1(C)O`, for which the Potency entry was “inactive”.

On to `CC(=O)Nc1cccc(-n2c(=O)n(C3CC3)c(=O)c3c(Nc4ccc(I)cc4F)n(C)c(=O)c(C)c32)c1`, for which the Potency entry was “inactive”.

As for `Cn1cc(-c2ccc3nnc(Sc4ccc5ncccc5c4)n3n2)cn1`, the Potency is 0.0118 µM (active).

Consider `Cc1cn([C@@H]2C[C@@H](O)[C@H](CO)O2)c(=O)[nH]c1=O`, for which the Potency entry was “inactive”.

Regarding `O=C(O)C1=CC(O)C(O)[C@H](O)C1` (stereo not given in full), the Potency result is “inactive”.

On to `O=C1CCCC(=O)C1C(=O)c1ccc(C(F)(F)F)cc1[N+](=O)[O-]`, for which the Potency result is “inactive”.

Turning to `O=C(Nc1ccc(OC(F)(F)F)cc1)c1sccc1NCc1ccnc2ccccc12`, the Potency result was “inactive”.

As for `CC1(C)OC2CC3C4CC(F)C5=CC(=O)C=CC5(C)C4C(O)CC3(C)[C@]2(C(=O)CO)O1` (stereo not given in full), the Potency result was “inactive”.

As for `CC(NCCc1ccc(O)cc1)C(O)c1ccc(O)cc1` (stereo not given), the Potency entry is “inactive”.

Turning to `COc1cc(Nc2nc3ccccc3nc2NS(=O)(=O)c2ccc(NC(=O)c3ccc(C)c(OC)c3)cc2)cc(OC)c1`, the Potency is 23.5 µM (active).

For `CC1=C[C@@H]2[C@@H]([C@@H](O)C[C@@]3(C)[C@H]2C[C@@H](C)[C@]3(O)C(=O)CO)[C@@]2(C)Cc3cnn(-c4ccccc4)c3C=C12`, the Potency was 20.9 µM (active).

Regarding `CCC(=O)NCC[C@@H]1CCc2ccc3c(c21)CCO3`, the Potency result was “inactive”.

Take `COc1cccc(OC)c1-c1cc(C(=O)NC2(C(=O)O)C3CC4CC(C3)CC2C4)nn1-c1ccnc2cc(Cl)ccc12` (stereo not given): the Potency is 26.4 µM (active).

In the case of `Cc1cnc(-c2cc(N3CCN(C(=O)CCS(C)(=O)=O)CC3)ncc2Cl)c(C)c1`, the Potency result was “inactive”.

For the compound `COc1ccc2c(c1)CC[C@H]1[C@@H]2CC[C@]2(C)[C@@H](NCCCCCCN3C(=O)C=CC3=O)CC[C@H]12`, the Potency result is “inactive”.

With `CSc1cccc(Nc2ncc3cc(-c4c(Cl)cccc4Cl)c(=O)n(C)c3n2)c1`, the Potency is 0.418 µM (active).

For the compound `Cc1nc(NC(=O)N2CCC[C@@H]2C(N)=O)sc1-c1csc(C(C)(C)C)n1`, the Potency is 4.18 µM (active).

Turning to `NC(=O)c1noc([C@H](CCCC2CCCCC2)CC(=O)NO)n1`, the Potency is 18.7 µM (active).
